Test [1] in a line: NCI Yeast Anticancer Drug Screen. Data for the rad50 strain (AID 155).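 Also: 0% = growth of vehicle-only cultures of the same strain.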 Particulars: S. cerevisiae rad50 strain growth inhibition, active compounds read high. An outline of the steps:
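DNA repair mutant yeast, compound exposure, growth read-out; inhibition is taken relative to vehicle.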

Test [2] can be described thus: NCI Yeast Anticancer Drug Screen. Data for the mec2-1 strain (AID 157). Particulars: S. cerevisiae mec2-1 strain, active compounds read high. An outline of the steps: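 Vehicle-treated cultures served as reference for growth inhibition of compound-exposed mec2-1 yeast.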
A short description of test [3]: NCI Yeast Anticancer Drug Screen. Data for the sgs1 mgt1 strain (AID 161).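 Also: 0% = growth of cultures given vehicle only.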 Particulars: S. cerevisiae sgs1 mgt1 strain, active compounds read high. The essentials: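 Genetically altered yeast, compound exposure, growth inhibition relative to vehicle.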
A short description of test [4]: NCI Yeast Anticancer Drug Screen. Data for the cln2 rad14 strain (AID 165).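 Also: 0% = growth equal to vehicle treated cultures.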 Particulars: S. cerevisiae cln2 rad14 strain, active compounds read high. The essentials:
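Each compound was tested on cln2 rad14 yeast. Inhibition of growth was calculated against vehicle-exposed controls.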

Test [5] can be described thus: NCI Yeast Anticancer Drug Screen. Data for the bub3 strain (AID 167). Particulars: S. cerevisiae bub3 mutant strain, active compounds read high. The essentials:
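In this screen, a yeast mutant lacking normal mitotic checkpoint function is challenged with compound. Relative growth versus vehicle gives the inhibition value.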

Test [6] in a line: NCI Yeast Anticancer Drug Screen. Data for the mlh1 rad18 strain (AID 175). Particulars: S. cerevisiae mlh1 rad18 strain growth inhibition, active compounds read high. An outline of the steps: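 Vehicle-treated cultures served as the reference for growth inhibition in a yeast strain carrying DNA damage repair alterations exposed to each compound.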
The mark [7] stands for this setting: at 5.0 µM (retest, dose inferred, filed as 0.5).
Where [8] appears, read: at 50.0 µM (retest, dose inferred, filed as 5.0).

The structures appear in SMILES notation. About 79,000 compounds went through this panel and 15% of them were active in at least one assay; those are over-represented in the sample as a whole. A number with no mark means an inactive call. Active and inactive are the calls of the source. Rule as the data show it: active = growth inhibition above about 70%; inactive = the rest.

Turning to `CCOC(=O)/C(=C\n1c(=O)sc2ccccc21)C(=O)c1ccccc1`, the growth inhibition in test [1] (setting [7]) is 18%; in test [1] (setting [8]), 24%; in test [1] (at 50.0 µM) it was 24.6%; in test [2] (setting [7]), 19%; in test [2] (setting [8]), 55%; in test [2] (at 50.0 µM), 50.5%. The growth inhibition in test [3] (setting [7]) was 27%; in test [3] (setting [8]), 64%; in test [3] (at 50.0 µM) it was 74.8% (active); in test [4] (setting [7]), 22%; in test [4] (setting [8]), 26%; in test [4] (at 50.0 µM), 19.5%. Moreover, the growth inhibition in test [5] (setting [7]) was 21%; in test [5] (setting [8]), 57%; in test [5] (at 50.0 µM), 7.95%; in test [6] (setting [7]) it was 20%; in test [6] (setting [8]), 41%; in test [6] (at 50.0 µM), 36.2%.
Consider `COC(=O)c1nnn(-c2ccc(Cl)cc2Cl)c1C(=O)c1ccc(Cl)c(Cl)c1`, for which the growth inhibition in test [1] (setting [7]) is 11%; in test [1] (setting [8]), 99% (active); in test [1] (at 50.0 µM), 98.3% (active); in test [2] (setting [7]) it was 2%; in test [2] (setting [8]) it was 99% (active); in test [2] (at 50.0 µM), 95.5% (active). Moreover, the growth inhibition in test [3] (setting [7]) was 4%; in test [3] (setting [8]) it was 99% (active); in test [3] (at 50.0 µM) it was 99% (active); in test [4] (setting [7]) it was 11%; in test [4] (setting [8]), 98% (active); in test [4] (at 50.0 µM), 92.1% (active). The growth inhibition is 17% in test [5] (setting [7]); 99% (active) in test [5] (setting [8]); 95.8% (active) in test [5] (at 50.0 µM); 19% in test [6] (setting [7]); 99% (active) in test [6] (setting [8]); 98.7% (active) in test [6] (at 50.0 µM).
Regarding `COc1ccc(SSc2ccc(OC)n[n+]2[O-])[n+]([O-])n1`, the growth inhibition is 98% (active) in test [1] (setting [7]); 99% (active) in test [1] (setting [8]); 99.3% (active) in test [1] (at 50.0 µM); 98% (active) in test [2] (setting [7]); 100% (active) in test [2] (setting [8]); 99.7% (active) in test [2] (at 50.0 µM). Also, the growth inhibition in test [3] (setting [7]) was 93% (active); in test [3] (setting [8]) it was 99% (active); in test [3] (at 50.0 µM), 98.8% (active); in test [4] (setting [7]), 57%; in test [4] (setting [8]), 97% (active); in test [4] (at 50.0 µM) it was 98.3% (active). The growth inhibition in test [5] (setting [7]) is 59%; in test [5] (setting [8]), 99% (active); in test [5] (at 50.0 µM), 99.5% (active); in test [6] (setting [7]) it was 72% (active); in test [6] (setting [8]) it was 99% (active); in test [6] (at 50.0 µM), 99.5% (active).
Turning to `O=C(CCC(O)(c1ccccc1)c1ccccc1)c1ccccc1`, the growth inhibition in test [1] (setting [7]) was -4%; in test [1] (setting [8]) it was 97% (active); in test [1] (at 50.0 µM), 65.8%; in test [2] (setting [7]) it was -13%; in test [2] (setting [8]), 98% (active); in test [2] (at 50.0 µM), -11.9%. The growth inhibition was -11% in test [3] (setting [7]); 98% (active) in test [3] (setting [8]); 13.2% in test [3] (at 50.0 µM); -89% in test [4] (setting [7]); 99% (active) in test [4] (setting [8]); -27.2% in test [4] (at 50.0 µM). Also, the growth inhibition in test [5] (setting [7]) is -9%; in test [5] (setting [8]), 46%; in test [5] (at 50.0 µM), 4.9%; in test [6] (setting [7]), -3%; in test [6] (setting [8]) it was 98% (active); in test [6] (at 50.0 µM), 70.5% (active).
With `CC(C)C1=CC[C@H]2C(=C1)CC[C@@H]1[C@]2(C)CCC[C@@]1(C)C(=O)O`, the growth inhibition in test [1] (setting [7]) is -2%; in test [1] (setting [8]), 90% (active); in test [1] (at 50.0 µM), 79.3% (active); in test [2] (setting [7]) it was 15%; in test [2] (setting [8]) it was 91% (active); in test [2] (at 50.0 µM), 84.5% (active). Further, the growth inhibition is 9% in test [3] (setting [7]); 91% (active) in test [3] (setting [8]); 74.8% (active) in test [3] (at 50.0 µM); -9% in test [4] (setting [7]); 92% (active) in test [4] (setting [8]); 87% (active) in test [4] (at 50.0 µM). The growth inhibition is -6% in test [5] (setting [7]); 89% (active) in test [5] (setting [8]); 78.2% (active) in test [5] (at 50.0 µM); 7% in test [6] (setting [7]); 90% (active) in test [6] (setting [8]); 77.1% (active) in test [6] (at 50.0 µM).
For `CCOc1ccc(/C=C\c2ccnc3ccccc23)cc1OCC`, the growth inhibition in test [1] (setting [7]) was -5%; in test [1] (setting [8]), 97% (active); in test [1] (at 50.0 µM), 98.3% (active); in test [2] (setting [7]), -1%; in test [2] (setting [8]), 99% (active); in test [2] (at 50.0 µM), 97% (active). Besides, the growth inhibition was 1% in test [3] (setting [7]); 99% (active) in test [3] (setting [8]); 50.9% in test [3] (at 50.0 µM); -3% in test [4] (setting [7]); 99% (active) in test [4] (setting [8]); 98.2% (active) in test [4] (at 50.0 µM). For the same compound, the growth inhibition was 5% in test [5] (setting [7]); 99% (active) in test [5] (setting [8]); 97.3% (active) in test [5] (at 50.0 µM); -13% in test [6] (setting [7]); 98% (active) in test [6] (setting [8]); 96.3% (active) in test [6] (at 50.0 µM).
As for `NC(=S)C(=S)N/C=C(/c1ccc(Cl)cc1)S(=O)(=O)Cc1ccc(Cl)cc1`, the growth inhibition was 1% in test [1] (setting [7]); 98% (active) in test [1] (setting [8]); 97.3% (active) in test [1] (at 50.0 µM); -17% in test [2] (setting [7]); 99% (active) in test [2] (setting [8]); 96.2% (active) in test [2] (at 50.0 µM). Moreover, the growth inhibition was -3% in test [3] (setting [7]); 98% (active) in test [3] (setting [8]); 96.8% (active) in test [3] (at 50.0 µM); -19% in test [4] (setting [7]); 97% (active) in test [4] (setting [8]); 94.8% (active) in test [4] (at 50.0 µM). Moreover, the growth inhibition in test [5] (setting [7]) was 21%; in test [5] (setting [8]), 98% (active); in test [5] (at 50.0 µM) it was 96.7% (active); in test [6] (setting [7]), 4%; in test [6] (setting [8]), 98% (active); in test [6] (at 50.0 µM) it was 97.3% (active).
Regarding `COc1c([N+](=O)[O-])cc(-c2ccccc2)cc1[N+](=O)[O-]`, the growth inhibition in test [1] (setting [7]) is -4%; in test [1] (setting [8]) it was 89% (active); in test [1] (at 50.0 µM), 69.9%; in test [2] (setting [7]), 10%; in test [2] (setting [8]) it was 98% (active); in test [2] (at 50.0 µM) it was 65.3%. The growth inhibition in test [3] (setting [7]) is 14%; in test [3] (setting [8]) it was 93% (active); in test [3] (at 50.0 µM) it was 77.8% (active); in test [4] (setting [7]), -2%; in test [4] (setting [8]), 58%; in test [4] (at 50.0 µM) it was 67.5%. The growth inhibition was 5% in test [5] (setting [7]); 63% in test [5] (setting [8]); 74.2% (active) in test [5] (at 50.0 µM); 26% in test [6] (setting [7]); 96% (active) in test [6] (setting [8]); 83.2% (active) in test [6] (at 50.0 µM).
For the compound `c1csc(-c2nccc3c2[nH]c2ccccc23)c1`, the growth inhibition in test [1] (setting [7]) was -18%; in test [1] (setting [8]), 92% (active); in test [1] (at 50.0 µM), 88% (active); in test [2] (setting [7]), -17%; in test [2] (setting [8]), 94% (active); in test [2] (at 50.0 µM), 92.8% (active). For the same compound, the growth inhibition in test [3] (setting [7]) is -29%; in test [3] (setting [8]), 95% (active); in test [3] (at 50.0 µM) it was 90.2% (active); in test [4] (setting [7]), -13%; in test [4] (setting [8]) it was 83% (active); in test [4] (at 50.0 µM) it was 91% (active). Further, the growth inhibition in test [5] (setting [7]) was -42%; in test [5] (setting [8]) it was 97% (active); in test [5] (at 50.0 µM), 91.3% (active); in test [6] (setting [7]), -19%; in test [6] (setting [8]) it was 94% (active); in test [6] (at 50.0 µM), 86.7% (active).
